Assay results as given in PubChem BioAssay AID687001 (Broad Institute, 2013).
Results with a measured potency or affinity are listed apart. Active and inactive are the calls of the source.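 The calls were made as follows: active = signal-lowering compounds whose fitted half-maximal concentration is at or below twice the top tested dose in every run; inconclusive = runs disagree, flat 30 to 70% inhibition, or poor curve fit; inactive = the rest.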

These molecules were tested against Protein S100-A4 (Homo sapiens) (UniProt P26447) (assay: S100A4-myosin IIA binding inhibitor potency, dose response, biochemical, fluorescence polarization, cherry-picked hits (AID 687001)). Conditions: FP, S100A4/TAMRA-myosin IIA peptide binding; series mostly up to 11 µM.
Chain of Protein S100-A4 (Homo sapiens) (P26447 whole entry, looked up): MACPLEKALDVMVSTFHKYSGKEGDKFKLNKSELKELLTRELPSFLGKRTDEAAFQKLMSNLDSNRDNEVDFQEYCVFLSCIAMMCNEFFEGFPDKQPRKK

outcome, inactive:
COc1cccc(CC(NC(C)=O)C(=O)NC2CCN(S(=O)(=O)c3ccc(NC(C)=O)cc3)CC2)c1OC (stereo not drawn), CCCNC(=O)N1CC(=O)N2[C@H](CO)[C@@H](c3ccc(-c4ccc(F)cc4)cc3)[C@H]2C1, C[C@@H]1CN([C@H](C)CO)C(=O)c2cc(N(C)C)ccc2O[C@@H](C)CCCCO[C@@H]1CN(C)C(=O)NC1CCCCC1, CC(=O)Nc1ccc(NC(=O)C(C)OC(=O)CCCN=C2NS(=O)(=O)c3ccccc32)cc1 (stereo not drawn), CCc1ccc(CNC(=O)C2CCN(S(=O)(=O)N3CCC(C)CC3)CC2)cc1, O=C(c1ccccc1F)N1CC(=O)N2[C@@H](CO)[C@H](c3ccc(C#Cc4ccccc4)cc3)[C@@H]2C1, ON(CCc1ccncc1)Cc1ccccc1, C[C@@H]1CN([C@H](C)CO)C(=O)c2cc(C#Cc3ccccc3)cnc2O[C@@H]1CN(C)C(=O)c1ccccc1F, O=C1CNC[C@H]2[C@@H](c3ccc(C#CC4CCCC4)cc3)[C@@H](CO)N12, CC[C@]12c3[nH]c4ccc(Cl)cc4c3CCN1C(=O)[C@@H](CC(=O)NCCCn1ccnc1)C[C@@H]2C(=O)N1CCN(C(=O)c2ccco2)CC1, COC(=O)c1c(NC(=O)CN(C)CC(=O)Nc2ccc(C)cc2)sc2c1CCC(C)C2 (stereo not drawn), CCCCN(CC(=O)NC1CCCC1)C(=O)C(=O)Nc1ccc2c(c1)OCCO2, Nc1cccc2c(=O)[nH][nH]c(=O)c12, Cc1noc(C)c1NC(=O)N[C@@H]1CC[C@H](CCNC(=O)C2CCOCC2)O[C@@H]1CO, O=C(NCC[C@H]1CC[C@H](NS(=O)(=O)c2ccccc2)[C@@H](CO)O1)c1cc(Cl)cc(Cl)c1, COCCCNC(=O)c1ccc2sc([C@@H]3O[C@H](CO)[C@H](O)[C@H](O)[C@H]3O)nc2c1, OC(CNC1CCCCCC1)COc1cccc2ccccc12 (stereo not drawn), CCCCCn1c(C)c(CC(=O)Nc2ccc(Oc3cccnc3)c(C)c2)c2ccccc21, O=C(C[C@H]1C=C[C@H](NC(=O)c2ccc(F)cc2)[C@H](CO)O1)NCc1ccncn1, CSc1ccccc1OCc1cc(C(=O)NCCN2CCCc3ccccc32)no1, CCCN1CCCCC(NC(=O)c2c(F)cccc2F)C1=O (stereo not drawn), CO[C@H]1CN(C)C(=O)c2ccc(NS(=O)(=O)c3ccccc3)cc2OC[C@H](C)N(Cc2cccnc2)C[C@@H]1C, CCCNC(=O)Nc1ccc2c(c1)C(=O)N(C)C[C@@H](OC)[C@@H](C)CN[C@@H](C)CO2
